# About 83,000 compounds went through this panel and 20% of them were active in at least one assay; those are over-represented in the sample as a whole.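 Compound tested at a single concentration for 48 hours in 96-well plates; a percent growth value below 10 was scored as active.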 A number with no mark means an inactive call. Active and inactive are the calls of the source.
# Assays:
# Test in all cases: NCI-60 one-dose screen, 48 h (100 = growth as untreated, 0 = no growth, -100 = all killed)
# Conditions in all cases: 10 µM unless noted
# [1] = system: NCI-H23 lung
# [2] = system: NCI-H226 lung
# [3] = system: NCI-H322M lung
# [4] = system: HOP-62 NSCLC
# [5] = system: NCI-H460 lung
# [6] = system: HOP-92 NSCLC
# [7] = system: A549/ATCC NSCLC
# [8] = system: 786-0 renal
# [9] = system: COLO 205 colon
# [10] = system: NCI-H522 lung
Structure (SMILES),growth [1],growth [2],growth [3],growth [4],growth [5],growth [6],growth [7],growth [8],growth [9],growth [10]
N#CC1=C(N)Oc2c(c(=O)[nH]c3ccc(Cl)cc23)C12C(=O)c1ccccc1C2=O,93.4%,88.2%,93%,88.2%,92.5%,98.6%,93.6%,96.4%,110%,–
COc1cc(OC)c(/C=C/C(=O)c2c(OC)cccc2OC)c(OC)c1,-22% (active),47.3%,1.28% (active),40.1%,9.67% (active),-1.46% (active),–,16.5%,-13.4% (active),-22.7% (active)
COc1ccc(-c2ccc(-c3ccc(C(=N)N)cc3)s2)cc1Cl,61.4%,92.8%,-35.5% (active),34.5%,-66.4% (active),75.8%,–,-83.1% (active),-36.1% (active),-36.1% (active)
Cc1ccc2c(Cn3cc(CSc4nc5ccccc5o4)nn3)cc(=O)oc2c1,96.1%,110%,104%,105%,110%,110%,105%,105%,111%,–
CCCCCCCCCCCCCCCCCCOc1ccccc1CC(=O)OCC[N+](C)(C)C,40.2%,28.7%,66.5%,4.93% (active),13.5%,-14% (active),11.5%,20.8%,-67.3% (active),–
O=C(/C=C/c1cccs1)Nc1ncc(Cc2ccccc2F)s1,47.5%,57.8%,37.9%,22.4%,12.9%,60%,29%,30.8%,4.7% (active),–
Fc1ccc(CNc2c3ccccc3nc3ccccc23)c(F)c1,42.8%,54.8%,–,57.2%,20%,-2.61% (active),40.1%,47.6%,26.8%,42.3%
Nc1nc2ccccc2c2c1S(=O)(=O)c1ccc(Cl)cc1C2=O,37.9%,63.1%,–,30.2%,23.5%,-25.4% (active),46.8%,16.2%,-18% (active),-73.5% (active)
Cn1c(=O)c2nc(/C=C/c3ccccc3)c(=O)[nH]c2n(C)c1=S,100%,101%,–,100%,103%,98.1%,107%,99.8%,121%,–
